In PubChem BioAssay (NCATS):
Active and inactive are the calls of the source. Calls follow the shape of the dose curve; as a rule, active = well fitted activation curve with a large enough effect; inconclusive = small, poorly fitted or top-dose-only effect; inactive = flat fitted curve, though single readings scatter.

Experiment: Cellular Toxicity (caspase-3) N2a (AID 665);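 also: compound exposure lasted 16 h at 37 °C before readout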
Conditions: N2a cells, luminescence, normalized: DMSO 0%, 10 µM staurosporine 100%; series mostly up to 92.2 µM
Excerpt: NIH Chemical Genomics Center [NCGC]
NIH Molecular Libraries Screening Centers Network [MLSCN]
National Institutes of Environmental Health Sciences [NIEHS]
National Toxicology Program [NTP]
We have developed a 1536-well cell-based assay for quantitative high throughput screening (qHTS) against a number of cell lines to determine in vitro caspase 3/7 activity of small molecules. This particular assay uses the N2a cell line which is derived from mouse neuroblastoma.
NCGC Assay Protocol Summary:
The Caspase-Glo 3/7 assay (Promega) is a homogeneous method to measure caspase-3 and caspase-7 activities in cultured cells. The quantitation of caspase 3/7 activity is based on the cleavage of a peptide-aminoluciferin substrate. After caspase cleaves the substrate the free aminoluciferin is liberated and serves as the substrate of luciferase, which generates the light. The luminescent signal is proportional to the amount of caspase 3/7 activity present.
Using the Caspase-Glo 3/7 assay, the amount of caspase 3/7 activity was measured in the N2a cells with complete culture medium following compound treatment for 16 hours. The assay was performed in opaque white 1536-well plates. In the screen, staurosporine and doxorubicin were used as positive controls. Library compounds were measured for their ability to cause the activation of caspase 3/7 in the cell line, as reflected by an increase in luminescence signal, in a concentration-dependent manner. Data were normalized to the controls for basal activity (DMSO only) and 100% stimulation (10 uM staurosporine). AC50 values were determined from concentration-response data modeled with the standard Hill equation.
qHTS protocol for caspase 3/7 assay in mouse N2a cell line
[Step] [Parameter] [Value] [Description]
1. Reagent; 5 uL; 1500 mouse N2a cells/well
2. Time; 5 hr; 37 °C incubation
4. Controls; 23 nL; doxorubicin 7 pM to 100 uM & staurosporine 1.4 pM to 20 uM
5. Time; 16 hr; 37 °C incubation
6. Reagent; 5 uL; Caspase-Glo 3/7 reagent
7. Time; 1 hr; Room Temperature
8. Detection; Luminescence; Viewlux plate reader
Keywords: caspase 3/7, apoptosis, mouse N2a cell line, luminescence, NTPHTS, NTPHTS_NCGC, NIEHS, EPA, DSSTox, MLSMR, MLSCN, NIH Roadmap, qHTS, NCGC

Row | SMILES | outcome
1 | Cc1ccc(C(C)(C)C)cc1 | inactive
2 | O=Cc1ccc(CO)o1 | inactive
3 | CCc1ccccc1 | inactive
4 | CC(C)(O)CCC(C)(C)O | inactive
5 | CCCCC=O | inactive
6 | Cc1ccc(C#N)cc1 | inactive
7 | ClCCl | inactive
8 | O=C(O)c1ccc(Cl)c(Cl)c1 | inactive
9 | CCCCCCCCC | inactive
10 | CC(C)(c1cc(Br)c(OCC(Br)CBr)c(Br)c1)c1cc(Br)c(OCC(Br)CBr)c(Br)c1 (stereo not given) | inactive
11 | Cc1ccccc1C(=O)O | inactive
12 | Cc1cccc(Br)c1 | inactive
13 | CCCCCCO | inactive
14 | CC(C)(O)C(=O)O | inactive
15 | Cc1ccc(S(=O)(=O)NC2CCCCC2)cc1 | inactive
16 | Cc1c(N)cccc1N | inactive
17 | NS(=O)(=O)O | inactive
18 | CC(=O)Nc1ccc(N)cc1 | inactive
19 | Cc1ccccc1Br | inactive
20 | Cc1ccccc1C=O | inactive

Row | SMILES | outcome
21 | Cc1c(N)cccc1[N+](=O)[O-] | inactive
22 | N#CCc1ccccc1[N+](=O)[O-] | inactive
23 | Nc1ccc(Cl)cc1[N+](=O)[O-] | inactive
24 | CC/C=C1/OC(=O)c2ccccc21 | inactive
25 | O=C(O)c1ccccc1Cl | inactive
26 | NC(=O)/N=N/C(N)=O | inactive
27 | CCCCN(CCO)CCCC | inactive
28 | CCC(C)O (stereo not given) | inactive
29 | FC(F)(F)c1ccccc1Cl | inactive
30 | C=CCCC | inactive
31 | CCCCCCC(=O)O | inactive
32 | C=C(C)C(=O)OCC(C)O (stereo not given) | inactive
33 | CC(C)CCOC(=O)/C=C/c1ccccc1 | inactive
34 | CCCCC/C=C/C=C/C=O | inactive
35 | c1ccc(Oc2ccccc2)cc1 | inactive
36 | CC(=O)OC(C)C | inactive
37 | C1CCOC1 | inactive
38 | CCC(O)C(C)(C)C (stereo not given) | inactive
39 | CCCCOCCOCCSC#N | inactive
40 | CCCCC(CC)C(=O)O (stereo not given) | inactive
